The record followed here is PubChem BioAssay (Tox21).

Experiment [1] addresses Progesterone receptor (Homo sapiens) (UniProt P06401). The experiment is described as follows: qHTS assay to identify small molecule agonists of the progesterone receptor (PR) signaling pathway (AID 1346784; calls by dose curve; also: nearly all actives have a fitted effect of over 30% in size). In short, it runs like this:
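HEK 293T PR-UAS-bla reporter cells, 2% charcoal-stripped FBS; 6 hr settle at 37C/5% CO2, compound (DMSO) 16 hr, LiveBLAzer B/G FRET substrate 2 hr RT, fluorescence intensity read.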

For experiment [2] the target is unchanged. The experiment is described as follows: qHTS assay to identify small molecule antagonists of the progesterone receptor (PR) signaling pathway (AID 1346795; active = well fitted inhibition curve with a large enough effect in the signal ratio in the repeat runs, not every such curve was filed as active; the % refers to the signal ratio; also: potency is read from the fitted curve at half-maximal effect). In short, it runs like this:
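Beta-lactamase reporter, HEK293T PR-UAS-bla line; 2% charcoal-stripped FBS; 6 hr pre-incubation, 37C/5% CO2. Compound + R5020 1 nM final, 16 hr. LiveBLAzer B/G FRET substrate, 2 hr RT; fluorescence intensity read.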
A general note: In qHTS, concentration-response curves come from the screen itself.

Experiment [3] in a line: qHTS assay to identify small molecule antagonists of the progesterone receptor (PR) signaling pathway - cell viability counter screen (AID 1346798). Also: series mostly up to about 92 µM; nearly all actives have a fitted effect of over 50% in size. In short, it runs like this:
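Luminescence readout (CellTiter-Glo, 30 min, RT) of viability in PR-UAS-bla HEK293T cells exposed to compound and R5020 agonist for 16 hr at 37C, 5% CO2; run in the same wells as the beta-lactamase reporter read.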

Experiment [4] can be described thus: qHTS assay to identify small molecule antagonists of the TGF-beta/Smad signaling pathway - cell viability counter screen (AID 1346824). Also: nearly all actives have a fitted effect of over 50% in size. In short, it runs like this:
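SBE-bla HEK 293T cells were plated overnight at 37 C, then given compounds in DMSO plus TGF-beta1 (added as 0.25 ng/mL solution) for 5 hr. After the bla read, CellTiter-Glo was added to the same wells and luminescence read after 30 min at room temperature.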

The nature of experiment [5]: qHTS assay to identify small molecule agonists of the TGF-beta/Smad signaling pathway - cell viability counter screen (AID 1346829). Also: top concentration of the series differs between compounds; nearly all actives have a fitted effect of over 45% in size. In short, it runs like this:
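Here the cytotoxicity of library compounds is measured in SBE-bla HEK 293T cells treated for 5 hr, using CellTiter-Glo added to wells already read for the beta-lactamase reporter.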

A short description of experiment [6]: qHTS assay to identify small molecule agonists of the TGF-beta/Smad signaling pathway (AID 1346859; active = well fitted activation curve with a large enough effect in the signal ratio in the repeat runs, not every such curve was filed as active; the % refers to the signal ratio; also: series mostly up to about 77 µM). In short, it runs like this:
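Read-out: fluorescence at 460 and 530 nm (405 nm excitation) after a 2 hr room-temperature incubation with beta-lactamase FRET substrate. SBE-bla HEK 293T cells had been treated with test compounds for 5 hr at 37 C.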

The target in experiment [7] is Thyrotropin-releasing hormone receptor (Homo sapiens) (UniProt P34981). The experiment is described as follows: qHTS assay to identify small molecule antagonists of the thyrotropin-releasing hormone receptor (TRHR) signaling pathway (AID 1346877; active = well fitted inhibition curve with a large enough effect in the repeat runs, not every such curve was filed as active; also: series mostly up to about 51 µM). In short, it runs like this:
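Overnight-plated (18 h, 37 °C) HEK293 cells expressing TRHR were dye-loaded 2 h, treated with compound, then stimulated with TRH at 1 nM final. Fluorescence intensity was captured every second for 3 min.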

The target is the same in experiment [8]. The experiment is described as follows: qHTS assay to identify small molecule agonists of the thyrotropin-releasing hormone receptor (TRHR) signaling pathway (AID 1346891; calls by dose curve;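 also: HEK293 cells expressing TRHR with calcium dye readout; series mostly up to about 58 µM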). In short, it runs like this:
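HEK293/TRHR cells, 1500 per well, 18 h 37 °C; Ca dye 2 h 37 °C; pin-tool compound addition (agonist mode); kinetic fluorescence 3 min, 1 s reads; 15 concentrations, triplicate.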

Experiment [9] can be described thus: Human pregnane X receptor (PXR) small molecule agonists, qHTS cell viability counter screen (AID 1346977). Also: nearly all actives have a fitted effect of over 50% in size. In short, it runs like this:
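Fluorescence read-out (CellTiter-Fluor) of viability in PXR-Luc HepG2 cells, multiplexed with the luciferase agonist read. Compounds in DMSO added after 5hr plating; 24hr total exposure at 37C, 5% CO2.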

Experiment [10] is described as follows: Caspase-3/7 induction in HepG2 cells by small molecules, qHTS assay (AID 1346978). Also: nearly all actives have a fitted effect of over 15% in size. In short, it runs like this: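 Wild-type HepG2 cells (2,000/well) were settled 5 h at 37 C, 5% CO2, then exposed to compounds in DMSO for 17 h. Caspase-3/7 activity was read by luminescence 30 min after adding Caspase-Glo 3/7 reagent at room temperature.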
Experiment [11] can be described thus: Caspase-3/7 induction in CHO-K1 cells by small molecules, qHTS cell viability counter screen (AID 1346979). Also: nearly all actives have a fitted effect of over 35% in size. In short, it runs like this:
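CHO-K1 wt, 1,500 cells/well; 5hr pre-incubation 37C/5% CO2; compound pin transfer (DMSO); 16hr exposure; CellTiter-Fluor added, 1hr, fluorescence read.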

Experiment [12] is described as follows: Caspase-3/7 induction in CHO-K1 cells by small molecules, qHTS assay (AID 1346980). Also: nearly all actives have a fitted effect of over 15% in size. In short, it runs like this:
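Wild-type cells were seeded at 1,500 per well and settled 5 hr at 37 C, 5% CO2, then exposed to DMSO-dissolved compounds for 17 hr. Caspase-Glo 3/7 reagent was added, and luminescence was read after 30min at room temperature.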

Experiment [13] addresses Nuclear receptor subfamily 1 group I member 2 (Homo sapiens) (UniProt O75469). The experiment is described as follows: Human pregnane X receptor (PXR) small molecule agonists, qHTS assay (AID 1346982). Also: nearly all actives have a fitted effect of over 35% in size. Also: potency is read from the fitted curve at half-maximal effect. In short, it runs like this:
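Stable HepG2 line reporting PXR-mediated CYP3A4 expression via luciferase. Treatment: 24 hr with compounds in DMSO at 37 C. Detection: ONE-Glo luminescence.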

Experiment [14] concerns the target Acetylcholinesterase (Homo sapiens) (UniProt P22303). Description: Acetylcholinesterase (AChE) small molecule antagonists: colormetric cell-based qHTS assay (AID 1347395; calls by dose curve; also: nearly all actives have a fitted effect of over 30% in size). In short, it runs like this: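 SH-SY5Y cells; cpd 30 min 37 C; + DTNB/acetylthiocholine, 90 min 37 C; colorimetric thiocholine read; qHTS.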
Experiment [15] has the same target. Description: Acetylcholinesterase (AChE) small molecule antagonists: enzyme-based qHTS assay (AID 1347397; calls by dose curve; also: nearly all actives have a fitted effect of over 55% in size). The following applies: Potency: AChE enzyme activity inhibition. In short, it runs like this:
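Tox21 library chemicals are tested in qHTS format against recombinant human AChE. The enzyme, dispensed at 50 mU/mL, sits with compound for 30 min at room temperature. A DTNB–acetylthiocholine cocktail follows, and colour is read after 10 min.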

Experiment [16] in a line: qHTS assay to identify small molecule agonists of the progesterone receptor (PR) signaling pathway - cell viability counter screen (AID 1346799; calls by dose curve; also: nearly all actives have a fitted effect of over 45% in size). In short, it runs like this: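 HEK293T PR-UAS-bla, 3,000 cells/well, 2% charcoal-stripped FBS; 6 h settle, compound 16 h at 37C/5% CO2; LiveBLAzer 2 h RT, then CellTiter-Glo 30 min RT, luminescence read.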
Experiment [17] can be described thus: Caspase-3/7 induction in HepG2 cells by small molecules, qHTS cell viability counter screen (AID 1346981). Also: series mostly up to about 92 µM; nearly all actives have a fitted effect of over 30% in size. In short, it runs like this: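 Treatment of HepG2 cells with DMSO-delivered compounds ran 16 hr at 37 C following a 5-hr pre-incubation of 2,000 cells/well. CellTiter-Fluor fluorescence, read after 1 hr, served as the viability measure in a qHTS format.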

A number with no mark means an inactive call. Inconclusive results are not listed. Calls of active or inactive are those of the source. Unless noted, calls follow the shape of the dose curve; as a rule, active = well fitted curve in the direction sought with a large enough effect in the repeat runs; inconclusive = weak or mixed curves; inactive = no such curve, though single readings can be large; an effect the other way counts as inactive or inconclusive.

Chain of Acetylcholinesterase (Homo sapiens) (P22303 whole entry, looked up): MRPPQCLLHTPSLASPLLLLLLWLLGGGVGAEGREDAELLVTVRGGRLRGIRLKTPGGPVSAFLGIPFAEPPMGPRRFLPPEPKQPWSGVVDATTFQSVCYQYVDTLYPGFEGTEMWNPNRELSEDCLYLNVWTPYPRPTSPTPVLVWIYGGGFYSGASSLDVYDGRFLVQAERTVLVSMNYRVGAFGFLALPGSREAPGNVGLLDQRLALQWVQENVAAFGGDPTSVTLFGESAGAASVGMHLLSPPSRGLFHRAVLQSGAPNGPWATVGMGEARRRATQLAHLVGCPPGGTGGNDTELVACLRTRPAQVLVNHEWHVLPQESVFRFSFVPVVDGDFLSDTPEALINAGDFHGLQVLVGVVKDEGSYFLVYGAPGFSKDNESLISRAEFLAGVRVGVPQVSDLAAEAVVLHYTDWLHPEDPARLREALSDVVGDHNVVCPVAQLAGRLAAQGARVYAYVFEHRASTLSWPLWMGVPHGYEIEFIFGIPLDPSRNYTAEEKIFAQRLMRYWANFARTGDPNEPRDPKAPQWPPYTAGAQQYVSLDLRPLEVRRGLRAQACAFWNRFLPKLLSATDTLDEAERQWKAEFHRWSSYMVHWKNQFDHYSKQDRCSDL
Chain of Thyrotropin-releasing hormone receptor (Homo sapiens) (P34981 whole entry, looked up): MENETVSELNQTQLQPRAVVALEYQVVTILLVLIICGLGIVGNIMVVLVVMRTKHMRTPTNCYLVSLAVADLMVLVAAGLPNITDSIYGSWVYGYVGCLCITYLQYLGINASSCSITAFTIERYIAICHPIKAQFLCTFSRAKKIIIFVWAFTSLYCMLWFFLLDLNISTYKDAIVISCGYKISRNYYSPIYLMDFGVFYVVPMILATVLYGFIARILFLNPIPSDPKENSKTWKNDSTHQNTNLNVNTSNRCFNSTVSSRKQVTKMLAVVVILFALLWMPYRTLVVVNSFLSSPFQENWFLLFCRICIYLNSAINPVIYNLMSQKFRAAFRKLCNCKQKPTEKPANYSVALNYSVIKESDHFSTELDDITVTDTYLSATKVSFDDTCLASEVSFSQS
Chain of Nuclear receptor subfamily 1 group I member 2 (Homo sapiens) (O75469 whole entry, looked up): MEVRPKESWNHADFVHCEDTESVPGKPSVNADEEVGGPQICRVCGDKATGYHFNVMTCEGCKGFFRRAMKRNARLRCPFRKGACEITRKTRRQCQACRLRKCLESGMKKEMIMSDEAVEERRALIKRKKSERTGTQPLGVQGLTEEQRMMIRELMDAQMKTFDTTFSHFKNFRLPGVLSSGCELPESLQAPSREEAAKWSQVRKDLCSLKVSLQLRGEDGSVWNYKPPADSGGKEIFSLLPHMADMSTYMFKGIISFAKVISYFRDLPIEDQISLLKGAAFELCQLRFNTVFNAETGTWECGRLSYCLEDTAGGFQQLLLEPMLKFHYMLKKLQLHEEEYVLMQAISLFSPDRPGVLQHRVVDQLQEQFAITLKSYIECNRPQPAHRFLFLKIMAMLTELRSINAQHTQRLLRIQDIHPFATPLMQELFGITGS
Chain of Progesterone receptor (Homo sapiens) (P06401 whole entry, looked up): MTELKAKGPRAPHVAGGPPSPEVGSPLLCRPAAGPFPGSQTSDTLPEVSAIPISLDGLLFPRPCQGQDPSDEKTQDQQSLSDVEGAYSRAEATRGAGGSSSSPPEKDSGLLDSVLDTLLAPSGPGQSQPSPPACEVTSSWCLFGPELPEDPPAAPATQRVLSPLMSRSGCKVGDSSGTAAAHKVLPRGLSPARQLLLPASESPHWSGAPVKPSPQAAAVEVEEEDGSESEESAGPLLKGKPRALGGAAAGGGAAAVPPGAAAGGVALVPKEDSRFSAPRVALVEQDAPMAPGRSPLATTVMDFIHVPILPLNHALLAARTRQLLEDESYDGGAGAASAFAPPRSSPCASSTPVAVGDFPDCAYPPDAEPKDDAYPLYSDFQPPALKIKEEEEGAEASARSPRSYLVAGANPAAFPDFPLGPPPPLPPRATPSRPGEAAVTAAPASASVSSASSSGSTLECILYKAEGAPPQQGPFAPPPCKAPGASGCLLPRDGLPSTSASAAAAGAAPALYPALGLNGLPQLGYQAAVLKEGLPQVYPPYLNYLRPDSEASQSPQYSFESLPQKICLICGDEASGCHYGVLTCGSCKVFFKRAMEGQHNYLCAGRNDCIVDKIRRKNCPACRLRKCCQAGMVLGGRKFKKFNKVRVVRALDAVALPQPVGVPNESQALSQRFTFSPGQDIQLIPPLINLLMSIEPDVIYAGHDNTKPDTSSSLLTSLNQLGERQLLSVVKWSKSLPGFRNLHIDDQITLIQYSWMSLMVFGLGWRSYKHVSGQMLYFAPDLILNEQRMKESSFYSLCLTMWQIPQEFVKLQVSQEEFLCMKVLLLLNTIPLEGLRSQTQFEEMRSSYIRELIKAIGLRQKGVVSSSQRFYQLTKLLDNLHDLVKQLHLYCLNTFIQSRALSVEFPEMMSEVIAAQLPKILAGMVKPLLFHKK

As to `Oc1c(Cl)cccc1Cl`, the Potency result in [1], in [2], in experiment [3], in [4], in experiment [9] and in [10] was “inactive” throughout. The Potency entry in experiment [11], in experiment [12], in [13], in experiment [14] and in experiment [15] was “inactive” in each case. Further, the molecule was called inactive in experiment [5], in experiment [6], in experiment [7] and in experiment [8].
Regarding `O=S(=O)(O)C(F)(F)C(F)(F)C(F)(F)C(F)(F)C(F)(F)C(F)(F)F`, the Potency entry in experiment [1], in experiment [2], in experiment [3], in experiment [4], in experiment [9] and in experiment [10] was “inactive” in each case. For the same molecule, the Potency result in [11], in [12], in experiment [13], in experiment [14] and in experiment [15] was “inactive” throughout. Also, the molecule was called inactive in experiment [5] and in experiment [6].
In the case of `CCC(=O)c1ccccc1`, the Potency result in [1], in [2], in experiment [3], in experiment [4], in experiment [9] and in experiment [10] was “inactive” each time. In addition, the Potency result in experiment [11], in experiment [12], in experiment [13] and in [15] was “inactive” throughout. In addition, the outcome in experiment [5], in experiment [6], in [7] and in experiment [8] was inactive.
As for `CN(N=O)C(N)=O`, the Potency result in experiment [1], in experiment [2], in experiment [16], in experiment [4], in [9] and in experiment [10] was “inactive” each time. The Potency entry in experiment [11], in [12], in [17], in experiment [13] and in [14] was “inactive” each time. The molecule was called inactive in experiment [5], in [6], in experiment [7] and in experiment [8].
For `CC(C)[N+](=O)[O-]`, the Potency result in experiment [1], in experiment [2], in [3], in experiment [4], in [9] and in [10] was “inactive” each time. The Potency result in experiment [11], in experiment [12], in [13] and in [15] was “inactive” each time. The call in [6], in experiment [7] and in experiment [8] was inactive.
With `CC(C)CC#N`, the Potency entry in experiment [1], in experiment [2], in experiment [3], in [4], in [9] and in [10] was “inactive” each time. Besides, the Potency entry in [12], in experiment [17], in [14] and in [15] was “inactive” throughout. Besides, the molecule was classed as inactive in [5], in experiment [6], in experiment [7] and in [8].
Turning to `ClC(Cl)C(Cl)Cl`, the Potency entry in experiment [1], in experiment [2], in experiment [3], in [4], in [9] and in [10] was “inactive” each time. The Potency entry in [11] and in [14] was “inactive” each time. In addition, the call in experiment [5] and in experiment [6] was inactive. In addition, the Potency in [13] is 55 µM (active).
In the case of `CC(C=O)Cc1ccc2c(c1)OCO2` (stereo unspecified), the Potency result in experiment [1], in experiment [2], in experiment [3], in experiment [9], in [10] and in [11] was “inactive” in each case. The Potency entry in experiment [12], in [14] and in [15] was “inactive” each time. Moreover, the call in experiment [5] and in experiment [6] was inactive.
Consider `CCC(=O)C(CCN(C)C)(c1ccccc1)c1ccccc1`, for which the Potency result in [1], in experiment [2], in experiment [3], in experiment [4], in experiment [10] and in experiment [11] was “inactive” in each case. Further, the Potency entry in experiment [12], in [17], in experiment [14] and in experiment [15] was “inactive” each time. Further, the result in experiment [5], in experiment [6], in [7] and in experiment [8] was inactive. In addition, in experiment [13], the Potency was 16.8 µM (active).
Regarding `CC(C1CC1)C(O)(Cn1cncn1)c1ccc(Cl)cc1` (stereo unspecified), the Potency result in [1], in experiment [3], in experiment [4], in [9], in experiment [10] and in [11] was “inactive” in each case. Also, the Potency result in experiment [12], in [17], in [14] and in experiment [15] was “inactive” throughout. Also, the Potency in experiment [2] is 48.3 µM (active); in [13] it was 27.1 µM (active). For the same molecule, the outcome in experiment [6], in experiment [7] and in experiment [8] was inactive.
